From PubChem BioAssay come the findings set out here.

Unmarked numbers belong to inactive results. How the calls were made is not given here.

The target in this assay is Pantothenate synthetase (Mycobacterium tuberculosis (strain ATCC 25618 / H37Rv)) (UniProt P9WIL5). Description: Recombinant Mtb pantothenate synthetase (PanC) inhibitors, coupled enzyme, confirmatory (AID 375).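 Further: 0% = full reaction with vehicle and 100% = no enzyme background.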 The settings on record: coupled enzyme assay; at 10 µM, stronger effect = higher value.
Sequence of Pantothenate synthetase (Mycobacterium tuberculosis (strain ATCC 25618 / H37Rv)) (P9WIL5 whole entry, looked up): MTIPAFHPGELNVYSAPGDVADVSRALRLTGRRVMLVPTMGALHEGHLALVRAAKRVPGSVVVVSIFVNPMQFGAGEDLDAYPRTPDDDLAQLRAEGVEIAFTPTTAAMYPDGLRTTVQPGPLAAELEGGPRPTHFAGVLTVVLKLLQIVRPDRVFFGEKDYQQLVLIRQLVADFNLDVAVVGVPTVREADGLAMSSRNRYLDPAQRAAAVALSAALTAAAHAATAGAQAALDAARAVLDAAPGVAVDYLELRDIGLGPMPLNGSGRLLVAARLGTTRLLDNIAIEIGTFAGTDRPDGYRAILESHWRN
`O=C(NC12CC3CC(CC(C3)C1)C2)N1CCN(C(=O)C2CCCO2)CC1` (stereo unspecified): the inhibition – broadly, the drop in the measured response relative to a control, in per cent – is 7%.

On to `Cc1cc(=O)oc2ccc(OCC(=O)N(Cc3ccc(F)cc3)Cc3ccco3)cc12`, for which the inhibition is 0%.

For `O=C(NCC(c1cccnc1)N1CCOCC1)c1cccs1` (stereo unspecified), the inhibition was 0%.

Regarding `CCOC(=O)N1CCN(Cc2nc3c(c(=O)n(C)c(=O)n3C)n2Cc2ccccc2)CC1`, the inhibition was 0%.

For `CCc1ccccc1NC(=O)CSC1=C(C#N)C(c2ccc(O)c(OC)c2)C2=C(CCCC2=O)N1` (stereo unspecified), the inhibition is 6%. Under `Cc1ccc(Cn2c(C(=O)NCCCN3CCOCC3)cc3sccc32)cc1` stands 2%. Under `COc1ccc2c(c1)[nH]c1c(=O)n(CCN(C)C)cnc12` stands 0%. `COc1cc(NC(=O)Cc2cccs2)ccc1-n1cnnn1`: the inhibition is 10%. Under `CCOC(=O)c1ccc2ncc(C(=O)OCC)c(NCCN(C)C)c2c1` stands 0%. Then `Cc1ccc2cc(CN(CC(C)C)C(=O)C3CCCO3)c(=O)[nH]c2c1` (stereo unspecified), with 0%; and `CCC1(c2ccc(F)cc2)NC(=O)N(CC(=O)c2ccc[nH]2)C1=O` (stereo unspecified), with 0%. Then `CCc1c(C(=O)Nc2cc(C)ccc2OC)[nH]c(C)c1C(C)=O`, with 0%; and `COc1ccc(Nc2nc(Nc3ccc(OC)cc3)nc(-n3[nH]c(=O)c(C)c3C)n2)cc1`, with 0%; and `Cn1c(C(=O)NCCCN2CCCCCC2)cc2c(=O)n(C)c3ccccc3c21`, with 0%. Turning to `O=C(O)CC1=C(O)C(=O)N(c2ccccc2)C1c1ccccc1` (stereo unspecified), the inhibition is 0%.

Regarding `O=C(CSc1nnnn1C1CCCC1)N1CCN(C(=O)c2ccco2)CC1`, the inhibition is 0%.
